Where “and” joins values, the source holds several entries; their conditions need not be identical. Identical values can stand only once.
Experiments:
[1] = biological target: T1, Serine/threonine-protein kinase D2 (Homo sapiens) (UniProt Q9BZL6); conditions: at 1 µM;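 further: mean value of PRKD2 inhibition, from the GSK PKIS screening panel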
T1 sequence (whole entry): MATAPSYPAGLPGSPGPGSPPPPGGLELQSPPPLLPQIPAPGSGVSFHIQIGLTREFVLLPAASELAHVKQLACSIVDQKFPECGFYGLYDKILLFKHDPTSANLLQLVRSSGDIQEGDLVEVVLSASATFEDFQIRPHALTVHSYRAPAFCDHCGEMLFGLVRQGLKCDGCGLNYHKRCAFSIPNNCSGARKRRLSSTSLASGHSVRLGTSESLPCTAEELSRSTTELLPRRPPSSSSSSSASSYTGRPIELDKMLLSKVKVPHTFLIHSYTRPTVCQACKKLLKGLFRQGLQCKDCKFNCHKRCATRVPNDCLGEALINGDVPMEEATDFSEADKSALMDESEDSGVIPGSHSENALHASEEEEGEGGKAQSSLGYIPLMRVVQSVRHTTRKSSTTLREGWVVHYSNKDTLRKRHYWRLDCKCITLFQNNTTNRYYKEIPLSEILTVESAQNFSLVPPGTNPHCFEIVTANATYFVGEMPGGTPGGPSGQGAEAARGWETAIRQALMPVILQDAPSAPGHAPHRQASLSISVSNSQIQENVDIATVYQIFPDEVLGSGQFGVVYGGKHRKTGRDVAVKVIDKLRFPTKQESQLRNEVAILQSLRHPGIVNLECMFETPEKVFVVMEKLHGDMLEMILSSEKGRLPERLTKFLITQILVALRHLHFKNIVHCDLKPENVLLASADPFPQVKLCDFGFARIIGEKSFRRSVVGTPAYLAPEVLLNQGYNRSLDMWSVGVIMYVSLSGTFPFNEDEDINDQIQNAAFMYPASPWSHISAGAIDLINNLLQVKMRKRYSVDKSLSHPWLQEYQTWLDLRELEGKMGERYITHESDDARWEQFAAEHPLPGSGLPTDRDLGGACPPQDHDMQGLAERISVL

[2] = biological target: T2, Serine/threonine-protein kinase D3 (Homo sapiens) (UniProt O94806); conditions: at 0.1 µM
T2 sequence (whole entry): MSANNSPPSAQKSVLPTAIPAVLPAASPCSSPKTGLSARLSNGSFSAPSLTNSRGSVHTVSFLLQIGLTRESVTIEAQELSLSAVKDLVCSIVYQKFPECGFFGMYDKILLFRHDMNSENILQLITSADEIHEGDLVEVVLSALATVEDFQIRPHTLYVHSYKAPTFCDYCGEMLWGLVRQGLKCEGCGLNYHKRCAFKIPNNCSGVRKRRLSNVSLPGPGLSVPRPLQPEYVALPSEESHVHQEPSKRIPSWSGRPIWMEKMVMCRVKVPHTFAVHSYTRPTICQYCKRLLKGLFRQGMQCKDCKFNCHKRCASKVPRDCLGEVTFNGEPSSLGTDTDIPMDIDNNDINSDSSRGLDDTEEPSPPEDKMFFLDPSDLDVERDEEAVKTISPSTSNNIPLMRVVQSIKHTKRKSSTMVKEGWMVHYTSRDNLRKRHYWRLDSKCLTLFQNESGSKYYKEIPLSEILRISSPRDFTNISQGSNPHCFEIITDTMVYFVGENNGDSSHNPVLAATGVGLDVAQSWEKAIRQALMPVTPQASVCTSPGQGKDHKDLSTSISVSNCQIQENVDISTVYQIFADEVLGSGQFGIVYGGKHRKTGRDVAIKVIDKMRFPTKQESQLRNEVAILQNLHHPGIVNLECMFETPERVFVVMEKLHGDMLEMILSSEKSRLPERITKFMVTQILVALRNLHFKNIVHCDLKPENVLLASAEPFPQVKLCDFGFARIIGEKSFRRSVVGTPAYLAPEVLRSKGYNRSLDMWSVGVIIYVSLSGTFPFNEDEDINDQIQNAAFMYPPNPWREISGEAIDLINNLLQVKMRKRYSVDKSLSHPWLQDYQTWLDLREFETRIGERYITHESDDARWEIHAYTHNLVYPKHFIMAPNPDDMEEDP

[3] = biological target: T2, Serine/threonine-protein kinase D3 (Homo sapiens); conditions: at 1 µM
[4] = biological target: T3, cGMP-dependent protein kinase 1 (Homo sapiens) (UniProt Q13976); conditions: at 0.1 µM
T3 sequence (whole entry): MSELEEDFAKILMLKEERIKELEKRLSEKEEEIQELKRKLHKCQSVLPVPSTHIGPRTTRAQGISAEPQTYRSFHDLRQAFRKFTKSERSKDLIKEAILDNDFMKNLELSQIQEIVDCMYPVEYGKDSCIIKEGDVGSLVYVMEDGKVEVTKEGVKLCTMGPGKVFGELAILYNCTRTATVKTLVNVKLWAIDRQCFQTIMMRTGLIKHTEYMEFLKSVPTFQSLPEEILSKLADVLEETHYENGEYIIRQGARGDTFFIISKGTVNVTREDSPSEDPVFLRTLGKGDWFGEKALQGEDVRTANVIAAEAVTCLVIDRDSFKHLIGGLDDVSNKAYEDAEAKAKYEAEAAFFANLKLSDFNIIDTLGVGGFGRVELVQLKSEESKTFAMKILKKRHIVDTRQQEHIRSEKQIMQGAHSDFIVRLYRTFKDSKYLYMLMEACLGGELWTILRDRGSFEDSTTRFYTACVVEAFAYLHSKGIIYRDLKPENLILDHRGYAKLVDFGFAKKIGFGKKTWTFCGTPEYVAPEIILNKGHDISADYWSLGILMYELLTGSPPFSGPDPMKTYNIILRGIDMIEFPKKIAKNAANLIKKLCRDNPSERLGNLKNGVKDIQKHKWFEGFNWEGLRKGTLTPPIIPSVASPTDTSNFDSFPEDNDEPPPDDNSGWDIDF

[5] = biological target: T3, cGMP-dependent protein kinase 1 (Homo sapiens); conditions: at 1 µM
[6] = biological target: T4, cGMP-dependent protein kinase 2 (Homo sapiens) (UniProt Q13237); conditions: at 0.1 µM
T4 sequence (whole entry): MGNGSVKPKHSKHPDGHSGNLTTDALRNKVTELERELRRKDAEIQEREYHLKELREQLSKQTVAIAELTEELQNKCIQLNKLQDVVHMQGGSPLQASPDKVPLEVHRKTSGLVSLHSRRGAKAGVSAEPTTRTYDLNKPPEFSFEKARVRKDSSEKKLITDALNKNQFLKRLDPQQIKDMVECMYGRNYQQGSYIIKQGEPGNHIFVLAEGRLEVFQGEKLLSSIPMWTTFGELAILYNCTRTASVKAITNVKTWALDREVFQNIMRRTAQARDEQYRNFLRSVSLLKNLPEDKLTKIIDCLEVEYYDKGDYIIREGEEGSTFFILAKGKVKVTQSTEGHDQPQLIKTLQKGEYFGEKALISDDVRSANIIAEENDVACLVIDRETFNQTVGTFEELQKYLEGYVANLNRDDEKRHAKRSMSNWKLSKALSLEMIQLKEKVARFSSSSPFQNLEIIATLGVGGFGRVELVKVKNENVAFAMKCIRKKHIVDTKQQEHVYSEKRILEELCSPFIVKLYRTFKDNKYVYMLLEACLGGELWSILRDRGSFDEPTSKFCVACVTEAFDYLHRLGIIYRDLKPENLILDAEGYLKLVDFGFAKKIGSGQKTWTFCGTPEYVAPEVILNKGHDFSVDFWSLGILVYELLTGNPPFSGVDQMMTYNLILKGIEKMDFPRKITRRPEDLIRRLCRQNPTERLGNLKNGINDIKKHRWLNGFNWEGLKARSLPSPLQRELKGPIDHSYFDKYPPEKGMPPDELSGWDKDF

[7] = biological target: T4, cGMP-dependent protein kinase 2 (Homo sapiens); conditions: at 1 µM
[8] = biological target: T5, cAMP-dependent protein kinase catalytic subunit PRKX (Homo sapiens) (UniProt P51817); conditions: at 0.1 µM
T5 sequence (whole entry): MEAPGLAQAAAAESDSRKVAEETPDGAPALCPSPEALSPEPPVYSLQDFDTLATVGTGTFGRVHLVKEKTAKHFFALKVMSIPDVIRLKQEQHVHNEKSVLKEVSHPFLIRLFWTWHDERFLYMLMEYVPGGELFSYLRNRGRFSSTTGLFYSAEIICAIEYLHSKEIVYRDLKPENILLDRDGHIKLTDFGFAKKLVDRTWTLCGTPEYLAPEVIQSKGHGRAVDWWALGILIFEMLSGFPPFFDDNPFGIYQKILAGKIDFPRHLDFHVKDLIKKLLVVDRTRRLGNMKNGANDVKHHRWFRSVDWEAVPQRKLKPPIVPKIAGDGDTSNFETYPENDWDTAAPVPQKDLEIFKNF

[9] = biological target: T5, cAMP-dependent protein kinase catalytic subunit PRKX (Homo sapiens); conditions: at 1 µM
[10] = biological target: Rho-associated protein kinase 1 (Homo sapiens) (UniProt Q13464); conditions: at 0.1 µM;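 further: values are mean percent inhibition of ROCK1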
Chain of Rho-associated protein kinase 1 (Homo sapiens) (Q13464 2-1354 limits assumed): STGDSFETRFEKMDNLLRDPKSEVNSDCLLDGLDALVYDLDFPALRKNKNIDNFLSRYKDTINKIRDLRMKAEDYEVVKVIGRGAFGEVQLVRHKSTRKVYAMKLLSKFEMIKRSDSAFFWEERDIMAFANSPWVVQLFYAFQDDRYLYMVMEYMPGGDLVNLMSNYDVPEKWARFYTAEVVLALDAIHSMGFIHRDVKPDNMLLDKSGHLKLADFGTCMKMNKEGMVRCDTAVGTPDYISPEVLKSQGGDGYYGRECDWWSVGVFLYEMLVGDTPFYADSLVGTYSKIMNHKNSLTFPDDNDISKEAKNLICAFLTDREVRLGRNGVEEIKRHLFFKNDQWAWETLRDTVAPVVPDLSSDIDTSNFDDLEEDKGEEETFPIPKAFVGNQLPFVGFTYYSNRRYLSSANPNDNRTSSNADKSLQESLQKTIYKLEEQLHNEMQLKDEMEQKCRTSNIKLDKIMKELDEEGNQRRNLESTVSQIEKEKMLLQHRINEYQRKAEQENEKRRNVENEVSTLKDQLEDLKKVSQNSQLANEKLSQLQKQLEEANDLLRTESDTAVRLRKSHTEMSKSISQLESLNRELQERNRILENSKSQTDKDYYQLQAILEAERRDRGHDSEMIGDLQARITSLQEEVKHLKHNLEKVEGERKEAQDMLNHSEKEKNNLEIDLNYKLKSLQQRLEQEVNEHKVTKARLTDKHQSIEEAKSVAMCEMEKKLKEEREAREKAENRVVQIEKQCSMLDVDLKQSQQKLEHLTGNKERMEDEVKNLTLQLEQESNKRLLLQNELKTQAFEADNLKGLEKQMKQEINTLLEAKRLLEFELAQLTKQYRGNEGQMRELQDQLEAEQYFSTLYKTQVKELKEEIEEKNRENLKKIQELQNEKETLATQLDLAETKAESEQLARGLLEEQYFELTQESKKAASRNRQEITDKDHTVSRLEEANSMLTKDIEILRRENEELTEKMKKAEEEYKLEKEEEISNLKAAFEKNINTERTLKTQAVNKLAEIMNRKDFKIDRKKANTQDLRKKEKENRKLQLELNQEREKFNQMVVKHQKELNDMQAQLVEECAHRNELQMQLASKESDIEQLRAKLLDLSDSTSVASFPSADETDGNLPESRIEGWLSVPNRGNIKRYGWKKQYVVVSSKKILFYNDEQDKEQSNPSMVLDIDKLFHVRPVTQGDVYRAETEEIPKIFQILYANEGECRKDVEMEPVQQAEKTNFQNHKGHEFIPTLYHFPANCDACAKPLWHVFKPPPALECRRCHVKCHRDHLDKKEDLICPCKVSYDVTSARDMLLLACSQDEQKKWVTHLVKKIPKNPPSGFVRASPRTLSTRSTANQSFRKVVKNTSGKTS

Compound	inhibition [1]	inhibition [2]	inhibition [3]	inhibition [4]	inhibition [5]	inhibition [6]	inhibition [7]	inhibition [8]	inhibition [9]	inhibition [10]
COc1cc2c(cc1Nc1nc(Nc3cccc(F)c3C(N)=O)c3cc[nH]c3n1)N(C(=O)CN1CCN(C(C)C)CC1)CC2	8.82%	3.64%	8.43%	4.61%	10.1%	3.86%	5.6%	2.44%	2.36%	0.72%
NC(=O)c1ccc2c(-c3ccnc(NCCCO)n3)c(-c3ccc(F)cc3)nn2c1	32.7%	7.38%	28.4%	3.77%	5.16%	1.84%	3.89%	1.77%	1.05%	1.85%
CCN1CCC(C(=O)Nc2n[nH]c3nnc(-c4cccc(F)c4F)cc23)CC1	0.06%	-0.39%	-0.3%	0.16%	0.21%	-1.12%	0.85%	0.8%	0.57%	-0.76%
CC(C)c1ccc(-c2cc(-c3c[nH]nc3-c3ccccn3)ccn2)cc1	10.9%	1.32%	5.01%	2.03%	2.34%	-0.11%	2.04%	-0.13%	-0.45%	0.38%
FC(F)(F)CNc1nccc(-c2cnn3ncccc23)n1	2.13%	2.29%	3.81%	1.02%	1.12%	2.48%	2.8%	1.1%	0.78%	-0.46%
CN(C)CCNC(=O)Nc1ccc(N(C)c2ccnc(Nc3ccc(CS(C)(=O)=O)cc3)n2)cc1	6.51%	4.97%	5.75%	3.82%	4.38%	1.71%	3.5%	0.73%	0.09%	3.43%
CN1CCN(Cc2ccc(-c3cc4ncnc(Nc5ccc(OCc6cccc(F)c6)c(Cl)c5)c4s3)o2)CC1	4.28% and 7.23%	2.56% and 5.35%	4.4% and 6.3%	2.05% and 4.47%	1.78% and 7.9%	0.82% and 2.4%	0.79% and 5.44%	1.82% and 3.39%	1.45% and 5.71%	1.65% and 1.83%
O=C1Nc2ccccc2/C1=C1\CCc2cc(O)ccc21	15.4%	6.3%	11.8%	3.61%	8.21%	4.25%	16.7%	2.86%	3.03%	1.2%
COC(=O)Nc1nc2cc(Oc3ccc(NC(=O)Nc4ccccc4)cc3)ccc2[nH]1	2.45%	2.48%	2.79%	0.72%	2.97%	1.5%	1.55%	2.09%	3.93%	2.24%
COc1ccc(-c2nn3ncccc3c2-c2ccnc(Nc3ccc(F)c(F)c3)n2)cc1	5.42%	4.4%	5.09%	2.68%	3.58%	5.81%	5.3%	3.54%	8.39%	1.21%
O=C(O[C@H]1CN[C@H](C#Cc2cc3ncnc(Nc4ccc(OCc5cccc(F)c5)c(Cl)c4)c3s2)C1)N1CCOCC1	6.01%	6.55%	6.45%	3.08%	7.14%	3.07%	4.91%	3.17%	6.34%	0.81%
Cn1c(-c2nonc2N)nc2cnccc21	10.4%	2.73%	8.54%	3.02%	15%	6.01%	38.7%	2.45%	6.56%	10.8%
CS(=O)(=O)Nc1ccc(-c2ccc3c(NC(=O)C4CC4)n[nH]c3c2)cc1	5.01%	3.46%	6.13%	2.24%	3.26%	1.29%	2.97%	1.03%	-0.97%	0.87%
c1cnn2ncc(-c3ccnc(NCCCN4CCOCC4)n3)c2c1	5.4%	3.94%	5%	3.07%	8.93%	3.44%	4.91%	1.06%	3.97%	2.01%
CN1CCC(C(=O)Nc2n[nH]c3nc(-c4ccc(O)cc4)c(Br)cc23)CC1	4.6% and 3.02%	1.49% and 1.43%	3.3% and 2.68%	2.6% and 0.38%	8.03% and 6.39%	2.67% and 0.36%	8.41% and 4.33%	3.06% and 1.23%	6.6% and 1.62%	1.28% and -0.29%
